# Screening results deposited in PubChem by National Center for Advancing Translational Sciences (NCATS).
# Only some compounds are listed: those with a hit (about 2% of all), similar ones and a draw of the others.
# TDP43 rescue = inhibitors of TDP-43 toxicity in yeast | TDP-43 expressing yeast growth rescue, BacTiter-Glo, 24 h | Potency, µM (series often up to 46.1 µM), for the others: at the highest dose growth rescue (activation), usual class: activators | hit rate 1.8% among 410,000 | AID 652104; also: % of control where 0% means no effect; nearly all actives have a fitted effect of over 50% in size
#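 Yeast expressing TDP-43 (pregrown in raffinose, seeded at OD600=0.02 in galactose medium) exposed to compounds 24 hr at 30 deg C. Growth read by BacTiter-Glo luminescence; rescue of toxicity appears as increased signal.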
# Rango-impB inh = inhibitors of Rango-importin beta complex formation; Q14974; Rango CFP/YFP FRET sensor + importin beta, 45 min; Potency, µM (highest dose often 92.2 µM), inactives show at the highest dose inhibition of complex formation; hit rate 0.031% among 340,000; AID 540263; calls by dose curve;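 also: 0% = DMSO wells and 100% = buffer wells lacking importin beta; nearly all actives have a fitted effect of over 15% in size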
#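 Inhibition scored from the CFP 486 nm/YFP 530 nm FRET ratio 45 min after adding 0.125 microM importin beta to 50 nM Rango biosensor preincubated 5 min with compound (room temperature, PBS with DTT, Tween-20, BSA). No-importin wells as positive control.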
# aSyn yeast inh = alpha-synuclein toxicity inhibition in yeast. Potency, µM (doses to about 46.1 µM), for inactives: top-dose growth rescue (activation), actives largely listed as activators. hit rate 0.14% among 370,000. AID 652106. Yeast expressing alpha-synuclein, growth rescue, BacTiter-Glo, 24 h; also: % of control where 0% means no effect; nearly all actives have a fitted effect of over 65% in size
#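 Screening used galactose-induced yeast with toxic alpha-synuclein levels, exposed to compound for 24 hr at 30 deg C. Cell growth, read with BacTiter-Glo luminescence, gave the measured signal.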
# Abeta rescue = restores growth of yeast expressing A-beta42 peptide. yeast expressing A-beta42, growth rescue, OD600, 48 h; response scale: 0% DMSO, 100% iron-clioquinol control. Potency, µM (doses to about 46.1 µM), most hits filed as activators. hit rate 0.063% among 410,000; also: nearly all actives have a fitted effect of over 55% in size
#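 Yeast growth medium received pinned compounds, then yeast cells expressing toxic A-beta were added; plates incubated at 30 C for 48 hr. Growth read as absorbance at 600 nm, normalized to DMSO and equimolar FeCl3 plus clioquinol controls.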
# Rango dissoc inh = prevents RanGTP from dissociating the Rango-importin beta complex; O95149+P62826; Biochemical FRET Rango-importin beta, RanGTP-induced dissociation; Potency, µM (doses to about 46.1 µM), for the others: at the highest dose activity change, negative = inhibition; hit rate 0.071% among 340,000; AID 540253; calls by dose curve; also: % of control where 0% means no effect; nearly all actives have a fitted effect of over 45% in size
#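 Quantitative HTS using a FRET biosensor: 0.1 uM Rango, 0.25 uM importin beta, 0.6 uM Ran, 2 mM GTP, 0.2 uM RCC1 final, PBS with DTT, Tween-20 and BSA. Post-read taken 45 min after Ran addition.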
# S-ASM inh = inhibitors of human secretory acid sphingomyelinase; hit rate 0.006% among 340,000; P17405; placental ASM, HMU-PC fluorogenic substrate, 60 min; Potency, µM (series often up to 57.5 µM), without a hit: at the highest dose activity change, negative = inhibition, most hits filed as inhibitors; AID 504937
# Target sequence (P17405 47-631 limits assumed): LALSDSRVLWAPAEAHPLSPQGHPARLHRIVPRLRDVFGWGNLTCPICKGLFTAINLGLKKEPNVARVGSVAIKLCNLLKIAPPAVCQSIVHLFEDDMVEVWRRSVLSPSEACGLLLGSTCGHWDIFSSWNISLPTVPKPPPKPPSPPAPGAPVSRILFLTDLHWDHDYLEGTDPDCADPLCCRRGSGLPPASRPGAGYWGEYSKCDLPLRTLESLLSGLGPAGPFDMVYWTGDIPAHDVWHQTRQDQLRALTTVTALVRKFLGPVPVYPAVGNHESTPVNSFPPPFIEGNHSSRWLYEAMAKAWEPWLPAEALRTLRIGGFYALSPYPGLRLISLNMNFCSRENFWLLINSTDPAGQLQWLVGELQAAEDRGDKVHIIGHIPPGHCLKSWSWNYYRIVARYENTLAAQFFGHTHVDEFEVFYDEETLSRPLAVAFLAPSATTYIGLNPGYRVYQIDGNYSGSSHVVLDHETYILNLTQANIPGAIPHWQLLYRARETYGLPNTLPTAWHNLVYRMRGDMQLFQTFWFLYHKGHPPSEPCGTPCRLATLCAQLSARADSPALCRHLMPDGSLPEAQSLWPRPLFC
#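 Human placenta-derived ASM enzyme was preincubated with compound for 10 minutes at room temperature, then given fluorogenic substrate HMU-PC0 (9 uM final) for 60 minutes at 37 °C; a pH 10 stop preceded fluorescence reading at Ex 386/Em 447 nm.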
# The depositor's hits bear a star; i = inactive; ? = inconclusive; . = not tested or not shown; [ ] = dose if it differs, or a comment. Unless noted, calls follow the shape of the dose curve; as a rule, active = well fitted curve in the direction sought with a large enough effect; inconclusive = small, poorly fitted or top-dose-only effect, or another doubt; inactive = no such curve, though single readings can be large; an effect the other way counts as inactive or inconclusive. Potency is read from the fitted curve at half-maximal effect.
SMILES,TDP43 rescue,Rango-impB inh,aSyn yeast inh,Abeta rescue,Rango dissoc inh,S-ASM inh
Cc1c(Cl)cccc1NC(=O)N1CCOc2ccccc21,13µM*,.,.,i,.,.
Nc1ncnc2nc(-c3ccc(N4CCOCC4)nc3)cc(-c3cccc(Br)c3)c12,.,.,21µM*,.,.,.
c1ccc(Cn2ncc3c(Nc4ccccc4)ncnc32)cc1,13µM*,-4%,-6%,i,-6%,2%
CCCCOc1ccc(C(=O)NCC2(N3CCN(C)CC3)CCCCC2)cc1,10%,.,.,i,.,.
O=c1c2ccccc2[nH]c(=S)n1Cc1ccc2c(c1)OCO2,6%,-2%,8%,i,-11%,2%
Cc1cccc(CN2C(=O)[C@@H]3Cc4c([nH]c5ccccc45)C(C)(C)N3C2=O)c1,.,?,.,7.9µM*,-1%,-10%
Cc1nc2ccccc2nc1-c1csc(-c2ccccc2)n1,.,.,-4%,.,.,.
C(=Nc1cccnc1)c1ccc2ccccc2n1,.,.,1%,.,.,.
Cc1c(C(=O)N2CCN(c3cccc(Cl)c3)CC2)cccc1[N+](=O)[O-],22µM*,2%,23%,?,-6%,-9%
COc1ccc(CCn2c(=S)[nH]c(=O)c3nccnc32)cc1OC,.,.,-1%,.,.,.
CCCC(=O)c1ccc(N2CCN(C(=O)c3ccccc3Br)CC2)c(F)c1,22µM*,-8%,0%,i,14%,-12%
Cc1ccc(C)c(-n2c(N)c(C#N)c3nc4ccccc4nc32)c1,9%,.,.,i,.,.
O=C(O)c1ccc2c(c1Nc1ccccc1)C(=O)c1ccccc1C2=O,-35%,?,13µM*,i,-14%,-1%
CCOC(=O)c1ccc(NC(=O)c2nn(CC)cc2Br)cc1,14%,0%,-18%,i,-4%,-4%
Cc1ccc(C(=O)Nc2nc(-c3ccccn3)cs2)s1,?,-3%,3.5µM*,?,3%,1%
Cc1cc(Nc2cccc(C(=O)O)c2)n2nc(C)nc2n1,2%,.,.,i,.,.
COC(=O)CS(=O)(=O)c1nnc([C@H](Cc2ccccc2)NC(=O)OC(C)(C)C)o1,35µM*,-3%,-21%,i,1%,2%
C[n+]1ccnc2ccccc21,.,.,-7%,.,.,.
Cc1ccsc1C(=O)Nc1n[nH]c(C(F)(F)F)n1,35µM*,-1%,8%,i,0%,2%
CCC1=Nc2cc(C(=O)N3CCCCC3)ccc2Sc2ccc(C)cc21,15%,2%,12%,i,?,-8%
Cc1ccc(Cn2c(C)c(C(=O)NCc3ccc4c(c3)OCO4)sc2=O)cc1,25µM*,.,-2%,?,.,.
S=C1N(c2ccccc2)C(c2ccc(Cl)cc2)N2CCCN12 (stereo not given),?,-5%,3%,i,0%,-11%
O=c1[nH][nH]c2c1[C@H](c1ccccc1)O[C@H](C1CCCCC1)C2,35µM*,.,5%,i,.,.
Cc1ccc(CSCCC(=O)NCc2ccc(F)cc2Cl)cc1,22µM*,.,.,i,.,.
Cc1cccc(Nc2nc(N3CCOCC3)nc(N3CCOCC3)n2)c1,?,-3%,1%,i,-10%,-1%
SMILES,TDP43 rescue,Rango-impB inh,aSyn yeast inh,Abeta rescue,Rango dissoc inh,S-ASM inh
COc1cccc(N/C=C/C(=O)c2ccc(C)cc2)c1,?,?,-23%,i,15µM*,32%
CCN(c1cc(C)cc(C)c1)S(=O)(=O)c1nnc(NC(=O)c2ccccc2C)s1,15%,.,.,i,.,.
COc1ccc(Cl)cc1NC(=O)CN(C)C(=O)/C=C/c1ccco1,28µM*,-4%,5%,i,-1%,-1%
Cc1nc(Cl)sc1C(=O)Nc1ccc(C(C)(C)C)cc1,11µM*,1%,-12%,i,5%,-8%
COC(=O)c1ccc(N2C(=O)CC(N(C)Cc3ccccc3)C2=O)cc1 (stereo not given),7.1µM*,-1%,-32%,i,-4%,0%
CCCN(CCC)CCNC(=O)c1nn(C)c2c1CS(=O)(=O)c1ccccc1-2,4%,.,.,i,.,.
COc1cccc(Cn2nnc(C(=O)NCc3ccc(Cl)cc3Cl)c2N)c1,16%,.,.,i,.,.
Cc1cc(NC(=O)c2ccccc2O)nc(C)n1,19%,1%,-12%,i,-10%,2%
CCc1cc(=O)oc2c3c(cc(OCC(=O)NCc4ccncc4)c12)OC(C)(C)CC3,11%,-5%,-2%,i,3%,18%
O=[N+]([O-])c1ccc(/C=N/Nc2nc(N3CCCCCC3)nc(N3CCCCCC3)n2)o1,22µM*,?,0%,i,-16%,-13%
O=C(NCCSc1c[nH]c2ccccc12)c1ccc(Br)o1,18µM*,1%,10%,i,?,-1%
COc1ccc(-c2nc3scc(CCNS(=O)(=O)c4cccs4)n3n2)cc1,25µM*,.,.,i,.,.
CC(C)c1ccc(C2=CC(c3ccc(C(C)C)cc3)n3nnnc3N2)cc1 (stereo not given),-3%,.,.,i,.,.
Cc1ccc(Cc2nc3ccccc3nc2SCC(=O)N2CCc3ccccc32)cc1,8%,.,.,i,.,.
CCN1CCN(c2oc(/C=C/c3ccc(OC)c(OC)c3)nc2C#N)CC1,5%,.,.,i,.,.
Cc1ccc2oc(-c3ccc(C)c(NC(=O)/C=C/c4ccc(Cl)cc4)c3)nc2c1,-1%,.,-3%,i,.,.
C=CCNC(=S)N/N=C/c1cn(C)c2ccccc12,20µM*,1%,-11%,?,20%,-11%
O=C(CSc1nc(-c2ccccc2)[nH]c1-c1ccc(F)cc1)NC1CCCC1,12%,.,.,i,.,.
Clc1ccccc1-c1nc2ccccc2c2nncn12,40µM*,-1%,-3%,i,2%,-2%
O=S(=O)(NC1c2cccc3cccc(c23)C1Sc1ncccn1)c1ccccc1 (stereo not given),22µM*,2%,9%,i,0%,-3%
CC1(C(=O)NCc2ccc(Cl)cc2)CCN1C(=O)Cc1cccc2ccccc12 (stereo not given),35µM*,.,?,i,.,.
CCOC(=O)c1cnc2c(OC)cccc2c1N1CCN(c2ccccc2F)CC1,11µM*,.,.,i,.,.
Cc1ccc2nc(-c3ccc(NS(C)(=O)=O)cc3)cc(-c3ccccc3)c2c1,-92%,?,-12%,i,8.9µM*,9%
